Shown is part of a subset that was picked to be rich in hits.
SF-1 inh: inhibitors of human SF-1, primary screen, cell-based, CHO-K1, Gal4-SF-1 LBD, luciferase luminescence. Steroidogenic factor 1 (Homo sapiens), Q13285. CHO-K1 Gal4-SF-1 LBD luciferase reporter. inhibition, % at 10 µM. hit rate 0.55% among 65,000;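 active means inhibition above the mean inhibition of all tested compounds plus 3 SD, cut at about 48% in these data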;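 further: 0% = SF-1 transfected cells with DMSO and 100% = mock-transfected cells lacking SF-1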
Target sequence (Q13285 whole entry, looked up, the tested form may be a part): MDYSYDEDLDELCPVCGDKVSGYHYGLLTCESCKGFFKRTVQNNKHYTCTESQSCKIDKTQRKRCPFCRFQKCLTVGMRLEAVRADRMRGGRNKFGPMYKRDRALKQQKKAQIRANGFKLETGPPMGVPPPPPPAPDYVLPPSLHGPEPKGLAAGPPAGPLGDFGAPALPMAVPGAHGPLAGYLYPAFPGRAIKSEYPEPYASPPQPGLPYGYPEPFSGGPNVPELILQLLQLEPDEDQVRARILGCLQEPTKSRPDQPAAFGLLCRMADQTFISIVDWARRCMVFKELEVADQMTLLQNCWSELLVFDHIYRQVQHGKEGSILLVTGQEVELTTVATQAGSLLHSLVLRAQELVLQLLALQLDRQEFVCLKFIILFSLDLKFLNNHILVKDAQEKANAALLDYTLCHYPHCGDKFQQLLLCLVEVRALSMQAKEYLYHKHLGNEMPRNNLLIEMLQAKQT
Starred values were filed as active, the others as inactive.

SMILES | SF-1 inh
O=C1NCCCC1C(=O)NCCN1C(=O)CCC1=O (centres undefined) | -16
CN(C)C(=O)CCc1nc(-c2ccc(C(C)(C)C)cc2)no1 | 83*
O=C(NC1CC1)c1ccc(-c2nc3ccccc3s2)s1 | 79*
O=C(Nc1ccccc1NC(=O)NC1CCCCC1)NC1CCCCC1 | 84*
Cc1ccc(C(=O)/C=C/Nc2ccccn2)cc1 | 83*
COC(=O)Cc1[nH]nc2c1C(c1cccc(OC)c1OC)C(C#N)=C(N)O2 (centres undefined) | 6
O=C(c1n[nH]c(=O)c2ccccc12)N1CCN(c2ccccc2Cl)CC1 | 1
COC(=O)C1=[N+]([O-])OC(C(=O)OC)C1c1c[nH]c2ccccc12 (centres undefined) | 5
O=C(COc1ccc(Cl)cc1Cl)NC1CCSC1=O (centres undefined) | -58
O=C(c1ccc(Cl)cc1)N1CCCCC(Sc2nnc(-c3ccc4c(c3)OCO4)o2)C1=O (centres undefined) | 89*
CCOC(=O)c1sc(NC(=O)C2CC2)nc1C | -8
CC(=O)Nc1cccc(-c2nnc(-c3ccccc3)o2)c1 | -51
CCOC(=O)C1CCN(C(=O)CN(c2cccc(OC)c2)S(=O)(=O)c2ccccc2)CC1 | -1
CCN1C=CC(=C2C(=O)c3ccccc3C2=O)C=C1 | 80*
CC(C)CCNC(=O)C1CCN(S(=O)(=O)c2ccc3c(c2)CCC(=O)N3)CC1 | -10
CCOC(=O)c1cc2sccc2n1CCCN1C(=O)c2ccccc2C1=O | 2
COc1cccc(OC)c1NC(=O)Cc1nn(C)c(=O)c2ccccc12 | -3
c1ccc(N2CCN(c3nc(-c4ccccn4)nc4ccccc34)CC2)cc1 | 52*
COc1ccc([C@@H]2Sc3ccccc3N(CCN(C)C)C(=O)[C@@H]2OC(C)=O)cc1 | -6
CCc1ccc2nc(NC(=O)c3cc(C)on3)sc2c1 | -117
CCCOCCOC(=O)c1[nH]c2c(c1C)C(=O)CC(c1cc(OC)ccc1OC)C2 (centres undefined) | 31
CCNC(=O)NC(=O)COC(=O)c1ccccc1SCC(=O)NC(=O)NCC | -69
COc1ccc(NC(=O)NCCCN2CCN(c3cc(C)ccc3C)CC2)cc1 | 49*
Cc1cc(F)ccc1S(=O)(=O)Nc1ccccc1C(=O)Nc1ccc2[nH]c(=O)[nH]c2c1 | 9
CCN(CC)c1ccc2c(c1)CCCN2 | 5
SMILES | SF-1 inh
O=C(Nc1ccc(N2CCOCC2)cc1)c1cnsn1 | 69*
O=C(OC(C(=O)NCc1ccc2c(c1)OCO2)c1ccc(Cl)cc1)c1ccco1 (centres undefined) | 5
c1ccc(-c2noc(C34CC5CC(CC(C5)C3)C4)n2)nc1 | -86
COc1ccc(CCNC(=O)c2nonc2N)cc1OC | 1
COc1cc2c(C#N)c(N3CCc4ccccc4C3)nc(N)c2c(N)n1 | -8
CCNc1nc(N)c(C(=O)c2ccc(Cl)s2)s1 | -31
Cc1ccc(S(=O)(=O)N(c2cccc(C(F)(F)F)c2)C2C=CS(=O)(=O)C2)cc1 (centres undefined) | -1
COc1nc(OCCNC(=O)Nc2ccccc2)nc(N(C)C)n1 | 5
COc1cc(C2C(C#N)=C(N)Oc3cc(C)n(CC4CCCO4)c(=O)c32)cc2c1OCO2 (centres undefined) | -5
CCC(=O)Nc1ccc(-c2nnc(-c3ccccc3)o2)cc1 | -34
Cn1c(=O)c2c(ncn2CCCNC2=CC(C)(C)CC(=O)C2)n(C)c1=O | 8
COc1ccc(-c2noc(CCCOc3ccccc3)n2)cc1OC | 11
O=C(O)CCCCNS(=O)(=O)c1ccc(Cl)c(C(F)(F)F)c1 | -6
CCn1c(CC(=O)Nc2ccc(C)cc2)nnc1SCC(=O)NCc1ccccc1 | 9
COc1ccc(NC(=O)Nc2cccc(C)n2)cc1 | -64
CCOC(=O)N1CCC(NC(=O)c2cnn3cccnc23)CC1 | -16
CCC1CCCCN1CCCNC(=O)CNC(=O)Cn1ccc2ccccc2c1=O (centres undefined) | 5
CC(=O)C1=C(C)OC(N)=C(C#N)C1c1ccco1 (centres undefined) | -3
CC(C)(C)c1ccc(-c2noc(CCC(N)=O)n2)cc1 | 87*
CN1CCN(C(=O)c2cccc(COc3cc(Cl)ccc3Cl)c2)CC1 | -69
CSc1nnnn1CCn1nnnc1SC | 12
CCN(CC)c1ccc2c(c1)OC(N)=C(C#N)C2c1cccnc1 (centres undefined) | 65*
CCc1ccccc1N(CC(=O)NCc1ccco1)C(=O)c1snc(C(N)=O)c1N | -5
Cn1c2c(c(=O)n(C)c1=O)C(c1cc3c(cc1Br)OCO3)CC(=O)N2 (centres undefined) | 15
COc1ccc(C(=O)Nn2c(SCC(=O)NCc3ccco3)nc3ccccc3c2=O)cc1 | 62*
SMILES | SF-1 inh
CCCN1C=CC(=C2C(=O)c3ccccc3C2=O)C=C1 | 93*
Cc1nnc(SCCN2CCOCC2)n1C | -13
c1ccc(-n2ncc3c(NCCN4CCCCC4)ncnc32)cc1 | -69
CCOC(=O)c1c(C)n(CC(O)c2ccccc2)c2ccc(O)cc12 (centres undefined) | 7
COc1ccc(-n2ncc3c(N4CCCCC4)ncnc32)cc1 | 84*
c1ccc(OCCOc2ncnc3sccc23)cc1 | -53
CCn1c(SCc2cccnc2)nnc1-c1c[nH]c2ccccc12 | 1
CCOc1ccc(C)cc1S(=O)(=O)Nc1cccnc1 | -12
NC(=O)C1CCC(NC(=O)OCc2ccccc2)CC1 (centres undefined) | -6
CCN(CC)S(=O)(=O)c1ccc(NC(=O)c2ccccn2)cc1 | -55
O=c1[nH]c2cccnc2n1Cc1ccco1 | -16
COC(=O)c1ccc2c(=O)n(CCN3CCOCC3)c(SCC(=O)c3ccccc3)nc2c1 | -8
CN(C)c1ccc(-c2nc3ccccc3n2C)cc1 | 59*
O=C(Nc1cccc(-c2nc3cc(Cl)ccc3o2)c1)C1CCCO1 (centres undefined) | -81
CCC(OC(=O)CCc1nc2ccccc2[nH]c1=O)C(=O)c1ccccc1 (centres undefined) | 6
CCCCN1CC(C(=O)NC2CCCCC2)CC1=O (centres undefined) | 0
CN(c1ccccc1)S(=O)(=O)c1ccc(C(=O)Nc2nnc(-c3ccc(F)cc3)o2)cc1 | 1
O=C(NC1(C(=O)NC2CCCCC2)CCCCC1)c1ccc2c(c1)OCO2 | -11
CCOC(=O)C1CCN(S(=O)(=O)c2c(C)[nH]c(=O)[nH]c2=O)CC1 | -10
CCOC(=O)c1ccccc1NC(=O)c1ccc(NS(C)(=O)=O)cc1 | -3
CSc1nc(-c2ccccc2)nc2[nH]ccc(=O)c12 | -12
N#CC1=C(N)C(C#N)(C#N)[C@H](c2ccncc2)[C@H]2CN(C(=O)OCc3ccccc3)CC=C12 | 48*
COc1ccccc1OCC(=O)Nc1ccc(S(=O)(=O)Nc2nc(C)cc(C)n2)cc1 | 3
COCCCN(C(C)=O)c1nc(-c2ccc(OC)cc2)cs1 | -98
O=C1c2ccccc2NC(c2cnc3ccccc3n2)N1O (centres undefined) | -43
Cc1ccc(C)c(S(=O)(=O)c2c(N)n(/N=C/c3ccco3)c3nc4ccccc4nc23)c1 | 15
COc1cccc(NC(=O)COc2ccccc2C(N)=O)c1 | -62
COc1c(C)cccc1C(=O)Nc1ccc(CN2CCOCC2)cc1 | -62
CCOC(=O)c1cnc(-n2nc(C)cc2C)nc1NC(C)c1ccccc1 (centres undefined) | 49*
NS(=O)(=O)c1ccc(CCNC2CC(=O)N(Cc3ccccc3)C2=O)cc1 (centres undefined) | -7
